CHRM1 PAM = human CHRM1 positive allosteric modulation. CHO-K1 hM1, Fluo-8 calcium fluorescence, ACh EC20; 0% = ACh EC20, 100% = maximal ACh. AID 588819. activation, % at 3 µM. P11229. 360,000 tested, 0.088% active; in the data active = activation above about 19%, passing the limit was not always enough
Target sequence (P11229 whole entry, looked up): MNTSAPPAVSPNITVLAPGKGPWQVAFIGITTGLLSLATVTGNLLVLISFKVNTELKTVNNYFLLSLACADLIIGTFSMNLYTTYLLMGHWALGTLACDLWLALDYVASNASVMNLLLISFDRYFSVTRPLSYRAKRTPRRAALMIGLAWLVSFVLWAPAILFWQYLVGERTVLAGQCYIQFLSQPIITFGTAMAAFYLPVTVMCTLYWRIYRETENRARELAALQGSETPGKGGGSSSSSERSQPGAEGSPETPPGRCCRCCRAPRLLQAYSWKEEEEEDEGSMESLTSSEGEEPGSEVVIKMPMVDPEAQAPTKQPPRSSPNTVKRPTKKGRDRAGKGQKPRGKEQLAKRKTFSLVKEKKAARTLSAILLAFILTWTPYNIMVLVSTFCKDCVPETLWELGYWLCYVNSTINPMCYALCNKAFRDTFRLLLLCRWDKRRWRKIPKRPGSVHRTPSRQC
M1 ag parental = nonselective activator or artifact in parental CHO-K1 cells; Fluo-8 calcium fluorescence; scaled to maximal ATP response, vehicle zero; activation, % at 3 µM; 360,000 tested, 0.48% active; AID 602248; in the data active = activation above about 15%;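 also: untransfected CHO-K1 host cells lacking M1 receptor as counterscreen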
M1 antag = blocks human M1 muscarinic receptor; P11229; CHO-K1 hM1, Fluo-8 calcium fluorescence, ACh EC80 antagonist; inhibition, % at 3 µM; 360,000 tested, 1.3% active; AID 588852;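 active = percent inhibition above its own plate's cutoff, namely the mean of that plate's compound wells plus 3 SD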;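 also: peak over basal fluorescence ratio during 140 s after agonist addition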
CHO-K1 Ca antag = nonselective inhibitor or artifact in parental CHO-K1 cells; ATP-induced calcium, Fluo-8 fluorescence; AID 602250; 360,000 tested, 0.6% active; inhibition, % at 3 µM;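 active = inhibition above a per-plate cutoff, the plate's mean sample inhibition plus 3 SD, cut at about 24% in these data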
M1 PAM parental = M1 PAM counterscreen hit in parental CHO-K1 cells; ATP EC20, Fluo-8 calcium fluorescence; 0% at ATP EC20, 100% at ATP max; activation, % at 3 µM; 360,000 tested, 0.02% active;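 active = activation above the run cutoff, the mean activation of all test compounds plus 3 SD, cut at about 40% in these data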;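 also: peak over basal fluorescence ratio in a 140 s read after ATP addition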
M1 ag = human M1 muscarinic receptor agonism; 360,000 tested, 0.33% active; P11229; CHO-K1 hM1, Fluo-8 calcium fluorescence, agonist mode; 0% DMSO, 100% acetylcholine EC100; activation, % at 3 µM;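 active = activation above the run's mean compound activation plus 3 SD, cut at about 16% in these data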;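 also: peak over basal fluorescence ratio within a 140 s kinetic read after compound addition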
Of the large screens only hits and unclear results are named; the others gave an inactive call. A selection: hits, their analogues and other compounds. The true share with any hit is near 2.3%.

CN1CCN(C2=Cc3ccccc3Sc3cc(F)c(Cl)cc32)CC1	M1 antag 69
CCCCCC(C)NC(=O)CN1C(=O)NC(C)(c2ccc3ccccc3c2)C1=O (stereo unspecified)	M1 ag 18
Cc1cc2nc(-c3cccnc3SCC(=O)NC(C)C)[nH]c2cc1C	M1 ag parental 16
CC(C)c1nnc(NC(=O)C2CCN(C(=O)Nc3ccc(Cl)cc3)CC2)s1	none
C[C@H](CO)N1C[C@H](C)[C@@H](CN(C)Cc2ccc(Oc3ccccc3)cc2)Oc2c(NC(=O)c3ccncc3)cccc2C1=O	M1 PAM parental 46
NC(=NC(=O)c1ccc(Cl)cc1)N1N=CCC1c1ccccc1 (stereo unspecified)	CHO-K1 Ca antag 25
OC1(C#CCN2CCCC2)c2ccccc2-c2ccccc21	M1 antag 85
NS(=O)(=O)c1ccc(CCNC(=O)CNC(=O)c2ccc(F)cc2)cc1	none
Cc1nc2scc(C)n2c(=O)c1S(=O)(=O)NCCc1ccc(Cl)cc1	none
COc1ccc(NC(=O)NCCCN2CCC(Cc3ccccc3)CC2)cc1	none
CCN(C(=O)CN1C(=O)COc2ccc(S(=O)(=O)N3CCCCCC3)cc21)c1cccc(C)c1	M1 ag parental 34.9
CN(C)C(=O)Nc1ccccc1CC[N+](=O)[O-]	none
Cc1cc(/C=C2\SC(=S)N(Cc3ccco3)C2=O)c(C)n1-c1cccnc1	none
CN(CCO)CC(O)CN(c1ccccc1)c1ccccc1 (stereo unspecified)	none
CCC1CCCCN1CCNS(=O)(=O)c1ccc2c(c1)oc(=O)n2C (stereo unspecified)	M1 antag 50
CCN(CC(=O)Nc1cc(S(=O)(=O)N2CCCCC2)ccc1Cl)Cc1ccccc1	CHO-K1 Ca antag 36
COC(=O)c1ccc(-n2c(C)cc(C(=O)CSc3cccc[n+]3[O-])c2C)cc1	M1 ag parental 16.1
CCCc1ncc(C(=O)c2ccc(OC)cc2)n1C	M1 ag parental 19
COC(=O)CN(C)C(=O)c1ccc(OC2CCN(S(=O)(=O)N(C)C)CC2)cc1	none
CN1CCC(N(C)C(=S)Nc2ccc(SC(F)F)cc2)CC1	M1 ag 17.9
Cc1ccc2c(c1)C(=O)C(=O)N2CCCOc1ccccc1C	none
O=C(CNc1ccc2ccccc2c1)N/N=C/c1cc2ccccc2nc1Cl	none
CC(=O)Nc1c(O)nc(SCC(=O)N2CCCCC2)[nH]c1=O	CHRM1 PAM 26
CN(C)S(=O)(=O)c1cccc(CSCc2cccc(S(=O)(=O)N(C)C)c2)c1	M1 ag parental 17.7, M1 antag 37.5, CHO-K1 Ca antag 50.3
COC(=O)C[C@H]1C[C@H]2c3cc(NS(=O)(=O)c4cccc(OC)c4)ccc3O[C@H]2[C@@H](CO)O1	none
CN1N=C2c3ccccc3CCC2C1c1ccc(Cl)cc1 (stereo unspecified)	none
CN(C)c1cccc(C(=O)OCC(=O)Nc2ccccc2Sc2ccccc2)c1	CHO-K1 Ca antag 31
COc1ccc(/C=N/NC(=O)c2nc(-c3ccccc3)cc(-c3ccccc3)n2)cc1O	M1 antag 38
NS(=O)(=O)c1cccc(NC(=O)COC(=O)CCN2C(=O)c3ccccc3C2=O)c1	none
O=c1[nH]ncc(N2CCN(Cc3ccccc3)CC2)c1Cl	CHO-K1 Ca antag 25.8
CC(C)CCNC(=S)Nc1ccc(Br)cc1	none
C=CCn1c(C(C)C)nc2ccccc21	M1 ag parental 17.6
CCOc1cccc(=O)c2c(C)n(Cc3ccccc3)c(C)c12	M1 ag parental 23
CN1CCN(S(=O)(=O)c2cccc(C#N)c2)C(c2ccccc2)C1 (stereo unspecified)	none
CN(C)CCOCCOc1ccc(Cl)cc1C(C)(C)C	none
COC(=O)[C@@H](Cc1c[nH]c2ccccc12)NC(=O)c1ccc2c(c1)OCO2	M1 ag parental 23
CC1Sc2ccc(S(=O)(=O)N3CCC(C(=O)Nc4ccc(Cl)cc4)CC3)cc2NC1=O (stereo unspecified)	M1 antag 44.8, CHO-K1 Ca antag 31.3
Cc1ccccc1NC(=O)COc1coc(CN2CCCc3ccccc32)cc1=O	CHRM1 PAM 26
O=C(NNC(=S)NC(=O)C12CC3CC(CC(C3)C1)C2)c1ccncc1	M1 ag parental 46, M1 ag 58
O=C(Nc1nc2ccccc2s1)C1c2ccccc2Oc2ccccc21	none
CCCN(C(=O)CSc1nnc(-c2ccc3c(c2)OCO3)o1)C1CCS(=O)(=O)C1 (stereo unspecified)	none
CCOC(=O)[C@H]1[C@H]2COc3cc(OC)ccc3[C@@H]2N2C(=O)N(c3cccc(F)c3)C(=O)[C@@]12C	none
COc1cccc(CN2CCN(C(=O)[C@H]3O[C@@H](n4cnc5c(N)ncnc54)[C@H](O)[C@@H]3O)CC2=O)c1	none
Cc1ccccc1NC(=O)CNC(=O)c1ccc(C(F)(F)F)cc1	none
O=C(c1cc(COc2ccc3ncccc3c2)on1)N1CCCC1	none
COCCN(C(=O)CSc1nnc(-c2cccc(F)c2)n1N)c1c(N)n(CC(C)C)c(=O)[nH]c1=O	none
O=C(CCCCn1c(=O)c2ccccc2n(Cc2ccccc2F)c1=O)NC1CCN(Cc2ccccc2)CC1	none
Cc1ncc(CO)c2cc(S(=O)(=O)c3ccc(F)cc3)c(=O)oc12	M1 antag 23
COc1ccc(CN(Cc2ccccn2)S(=O)(=O)c2ccc(-n3cnnn3)c(OC)c2)cc1	none
OC1(c2cccc(C(F)(F)F)c2)CCN(c2ncnc3c2[nH]c2ccc(F)cc23)CC1	M1 antag 36
CN(CC(=O)Nc1ccc(S(=O)(=O)N2CCCC2)cc1)CC(=O)Nc1cccc(F)c1	M1 ag parental 18
CCCCNC(=O)C1(C)CCCCN1C(=O)c1cc2ccccc2s1 (stereo unspecified)	none
CNC(=O)COC(=O)c1c2c(nc3ccccc13)CCC2	none
CC(=O)Nc1sc2c(c1C(c1ccccn1)N1CCCC1)CCCC2 (stereo unspecified)	none
c1ccc(Oc2cc(-c3ccccc3)nc(-c3ccccc3)n2)cc1	CHRM1 PAM 26
O=C(CN1CCN(c2ccccc2O)CC1)NC(=O)NCc1ccco1	none
CN(c1cccc(NC(=O)Nc2cccc(Cl)c2)c1)S(C)(=O)=O	M1 ag parental 18
O=C(O)c1cccc([N+](=O)[O-])c1C(=O)Nc1ccc2ccccc2c1	none
CCSc1nsc(NC(=O)Nc2ccccc2Cl)n1	CHO-K1 Ca antag 28
CC1CCC(NC(=O)CCC(=O)N2CC(C)Oc3ccccc32)CC1 (stereo unspecified)	none
CC(C)(C)NCC(O)(c1ccc(Cl)cc1)c1ccc(Cl)cc1	none
FC(F)(F)Oc1ccc(Nc2nc(N3CCOCC3)nc(N3CCOCC3)n2)cc1	none
CC(C)Oc1cccc(C(=O)C2CCCN(C(=O)c3cncs3)C2)c1 (stereo unspecified)	M1 antag 39
O=C(Nc1ccccc1[N+](=O)[O-])c1cccc(N2C(=O)CCC2=O)c1	none

Bioassay records from PubChem.
